Bioassay records: PubChem BioAssay, Broad Institute
Shown are actives, neighbours in structure and some others; about 4.1% of the full set was active somewhere.
Env fusion inh: inhibitors of HIV Env-mediated cell fusion. HeLa-JRFL Env/CEM21 cell fusion, luciferase. AID 651610. inhibition, % at 12.3 µM. 360,000 tested, 1.1% active;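 active = mean replicate inhibition score of at least 50 and every replicate individually at or above 50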;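 also: 0% = plate neutral controls and 100% = maraviroc near 300 nM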
F508del corr: CFTR F508del correction in bronchial cells. AID 720511. activity (quench increase), % at 7.58 µM. 350,000 tested, 0.36% active. CFBE cells, YFP halide quenching; stimulated with forskolin plus potentiator P3; % fluorescence drop versus neutral controls;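 active = mean added fluorescence quench of at least 8% versus neutral control, with both replicates also reaching 8%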;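 also: cells transiently co-express mutant CFTR-F508del with the halide-sensitive YFP; corrector assay measuring rescue of mutant channel to the surface after 24 h compound exposure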
CASP6 VEID inh: caspase-6 (human) enzyme inhibition | purified caspase-6, Z-VEID-R110 cleavage fluorescence | P55212 | 350,000 tested, 0.53% active | inhibition, % at 12.5 µM;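 active = mean inhibition across replicates at least about 35%, with every replicate also reaching that limit, limit read from the data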;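 also: 0% = median of neutral control wells and 100% = no fluorescence left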
ALR inh: human ALR oxidase inhibition via reduced H2O2; inhibition, % (no concentration beside the values); 290,000 tested, 3.8% active; AID 485317; purified ALR, DTT oxidation, H2O2 HRP-luminol luminescence;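 active = mean replicate inhibition above about 79%, with every replicate also reaching it, limit read from the data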
PglD inh: blocks C. jejuni PglD acetyltransferase activity | purified PglD enzyme, DTNB colorimetric CoA detection | inhibition, % at 12.5 µM | 360,000 tested, 0.098% active; in the data active = inhibition above about 16%, passing the limit was not always enough
NSD2 HMT inh: blocks human histone methyltransferase NSD2. O96028. NSD2 peptide methylation, AlphaScreen, 120 min. inhibition, % at 12.5 µM. 310,000 tested, 0.54% active. AID 743445; in the data active = inhibition above about 50%
Target sequence (O96028 whole entry, looked up): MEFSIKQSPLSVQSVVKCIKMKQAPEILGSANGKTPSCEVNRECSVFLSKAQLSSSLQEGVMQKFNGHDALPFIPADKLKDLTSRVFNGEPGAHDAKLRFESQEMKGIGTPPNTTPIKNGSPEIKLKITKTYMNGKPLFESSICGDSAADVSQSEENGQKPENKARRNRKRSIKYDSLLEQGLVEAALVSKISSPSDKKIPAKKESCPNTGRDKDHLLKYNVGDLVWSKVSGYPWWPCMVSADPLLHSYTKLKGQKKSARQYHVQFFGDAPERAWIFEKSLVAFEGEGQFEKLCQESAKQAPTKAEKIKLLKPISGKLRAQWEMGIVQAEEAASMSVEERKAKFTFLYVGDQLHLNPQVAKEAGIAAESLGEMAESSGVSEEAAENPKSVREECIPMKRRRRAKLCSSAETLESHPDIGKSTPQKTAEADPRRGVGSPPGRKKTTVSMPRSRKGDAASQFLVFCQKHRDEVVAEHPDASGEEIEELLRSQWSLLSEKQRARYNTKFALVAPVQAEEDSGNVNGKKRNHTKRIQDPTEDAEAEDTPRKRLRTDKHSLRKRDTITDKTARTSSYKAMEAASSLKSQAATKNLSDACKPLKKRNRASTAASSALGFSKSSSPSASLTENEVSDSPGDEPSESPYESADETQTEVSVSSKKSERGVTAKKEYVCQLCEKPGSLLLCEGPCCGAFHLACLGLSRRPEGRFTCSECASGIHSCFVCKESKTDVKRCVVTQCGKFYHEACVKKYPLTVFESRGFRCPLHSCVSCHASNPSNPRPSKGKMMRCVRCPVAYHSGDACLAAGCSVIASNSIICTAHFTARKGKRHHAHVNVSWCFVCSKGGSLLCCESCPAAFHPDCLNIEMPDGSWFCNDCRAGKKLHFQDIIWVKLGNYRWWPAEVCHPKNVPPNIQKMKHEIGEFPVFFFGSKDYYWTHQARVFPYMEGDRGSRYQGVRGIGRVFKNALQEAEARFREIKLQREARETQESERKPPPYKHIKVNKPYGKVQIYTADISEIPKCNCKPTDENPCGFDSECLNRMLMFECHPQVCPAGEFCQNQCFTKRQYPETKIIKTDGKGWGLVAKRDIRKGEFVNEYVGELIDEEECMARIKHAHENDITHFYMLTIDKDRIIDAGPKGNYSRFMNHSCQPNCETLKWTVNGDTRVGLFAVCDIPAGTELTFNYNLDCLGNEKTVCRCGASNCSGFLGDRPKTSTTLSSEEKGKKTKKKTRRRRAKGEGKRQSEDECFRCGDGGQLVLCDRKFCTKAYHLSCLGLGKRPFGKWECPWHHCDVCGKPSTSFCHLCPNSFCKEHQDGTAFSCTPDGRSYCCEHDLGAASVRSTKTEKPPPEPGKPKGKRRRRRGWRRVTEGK
An asterisk follows results filed as active; . = no result given; [ ] = another dose, or the depositor's remark.

SMILES | Env fusion inh | F508del corr | CASP6 VEID inh | ALR inh | PglD inh | NSD2 HMT inh
CCNC(=O)[C@@H]1[C@@H](CO)[C@@H]2Cn3c(ccc(C4=CCCC4)c3=O)[C@H]1N2Cc1ccncc1 | . | 2 | 2 | . | 2 | .
Nc1ccc(S(=O)(=O)c2ccc(N3CCOCC3)c(N)c2)cc1 | 81* | -1 | 0 | . | 2 | 0
Clc1ccccc1CSc1snnc1-c1ccccc1 | -154 | . | . | 98* | -4 | -4
O=C(NC1Cc2ccccc2C1)[C@@H]1N[C@@H]2c3ccc(C4=CCCCC4)c(=O)n3C[C@@H]2[C@H]1CO | . | 0 | 0 | . | -1 | .
CCNC(=O)Nc1ccc2c(c1)C(=O)N(C)[C@H]1CC[C@@H](CC(=O)NCc3ccc(F)cc3)O[C@H]1CO2 | -4[16.7 µM] | -2 | 2 | . | -5 | .
CCCNC(=O)N(C)C[C@@H]1Oc2ncc(-c3ccccc3)cc2C(=O)N([C@@H](C)CO)C[C@@H]1C | 3[16.7 µM] | 4 | -1 | . | -3 | .
CCOC(=O)c1c(NC(=O)C2CC2)sc2c1CC(C)(C)OC2 | -20 | 1 | -3 | -2 | . | -5
COc1ccc(/C=N/Nc2nc(Nc3ccccc3)nc(N3CCCCC3)n2)cc1OC | -127 | . | . | 98* | 3 | 0
CCCCCCCCCCOC(=O)Cn1c(COc2ccccc2OC)[n+](C)c2ccccc21 | 86* | -3 | -42 | -13 | -11 | 4
CO[C@@H]1CN(C)C(=O)c2cc(NC(C)=O)ccc2OC[C@H](C)N(CCC(F)(F)F)C[C@@H]1C | -19[16.7 µM] | 0 | -1 | . | 0 | .
Cc1ccc(CN2C3=NCCN3c3ccccc32)cc1 | 14 | 1 | 3 | . | . | 4
Cc1noc(C)c1COc1ccccc1C(=O)N(C)CC(=O)Nc1ccc(F)c(F)c1F | . | 5 | 53* | . | -4 | 2
O=C(O)c1ccc(N=N/C(=N\Nc2ccc(C(=O)O)cc2)c2ccccc2)cc1 | 23 | -2 | 2 | 98* | -3 | .
COc1ccc(S(=O)(=O)Nc2cccc3c2O[C@@H](CN(C)S(=O)(=O)c2ccc(OC)cc2)[C@@H](C)CN([C@H](C)CO)C3=O)cc1 | . | -1 | 0 | . | . | .
FC(F)(F)c1ccccc1NC(=S)Nc1cccc2cnccc12 | -10 | -1 | 37* | . | . | 96*
C[C@@H]1CN([C@@H](C)CO)C(=O)CCCn2nncc2CO[C@H]1CN(C)Cc1ccccc1O | . | 4 | 1 | . | . | .
COCC#Cc1ccc([C@@H]2[C@@H](CO)N3C(=O)CN(C(=O)C4CCCC4)C[C@H]23)cc1 | . | -2 | 2 | . | . | .
COc1ccc(-c2csc3ncnc(N4CCN(S(=O)(=O)c5cccs5)CC4)c23)cc1 | 15 | 0 | -2 | -7 | -4 | -2
O=C(NCC1CCCO1)C(=O)NCC(c1ccco1)N1CCN(c2ccc(F)cc2)CC1 (configuration not stated) | . | -1 | 0 | 59 | 0 | 0
C/C(=N\NC(=O)c1ccc(NS(=O)(=O)c2cccs2)cc1)c1ccc(O)cc1O | -55 | 3 | 0 | 99* | 1 | 0
C[C@H](CO)N1C[C@H](C)[C@H](CN(C)C(=O)Nc2ccc(C(F)(F)F)cc2)OCCCC[C@H](C)Oc2ccc(NC(=O)c3ccccc3)cc2C1=O | -14[16.7 µM] | -3 | 1 | . | 0 | .
COc1cccc(NC(=O)COc2ncnc3sc(C)c(C)c23)c1 | . | . | . | -7 | 3 | 2
Cc1cccc(NC(=O)CSc2nc(=O)n(CCCN3CCOCC3)c3c2CCCC3)c1 | -16 | -2 | -3 | 98* | -2 | 1
O=C(c1nc2ccccn2c1CN1CCN(c2ccccc2O)CC1)N1CCCC1 | -8 | -1 | -2 | 99* | . | 0
CCOC(=O)/C=C/C(=O)OCC(=O)Nc1c(Cl)cccc1Cl | 17 | 2 | 0 | 15 | 4 | 0
SMILES | Env fusion inh | F508del corr | CASP6 VEID inh | ALR inh | PglD inh | NSD2 HMT inh
Cc1ccc(S(=O)(=O)Nc2ccc3c(c2)C(=O)N([C@@H](C)CO)C[C@H](C)[C@H](CN(C)C(=O)Nc2cccc4ccccc24)OCCCC[C@H](C)O3)cc1 | -3[16.7 µM] | 0 | 2 | . | 1 | .
O=C(CSc1nc(CCC2CCCC2)nc2ccccc12)NCc1ccc2c(c1)OCO2 | 40 | 0 | 2 | 100* | -1 | 2
C[C@H]1CN([C@@H](C)CO)C(=O)c2cc(NS(=O)(=O)c3ccc(F)cc3)ccc2O[C@@H]1CN(C)C(=O)Nc1ccc2c(c1)OCO2 | -14[16.7 µM] | 0 | 0 | . | 2 | .
Nn1c(Cc2ccc(F)cc2)n[nH]c1=S | 8 | -1 | 1 | 60 | . | 1
Cc1ccc(CSCCNC(=O)CN(c2cccc([N+](=O)[O-])c2)S(C)(=O)=O)cc1 | 55* | -2 | -1 | -18 | . | 2
COc1ccc2c3c(n(C)c2c1)[C@@H](CO)N(Cc1ccncc1)CC31CN(C(=O)NC(C)C)C1 | . | -3 | . | . | . | .
O=C(NCC(c1cccnc1)N1CCN(c2ccc(F)cc2)CC1)c1ccc(F)cc1 (configuration not stated) | . | . | . | 98* | 4 | 1
CN1C=CC=C/C1=C1\SC(=S)N(C2CCCCC2)C1=O | -8 | . | . | 99* | -3 | 7
Cc1nn2cc(-c3ccc(N)cc3)nc2s1 | . | . | . | 98* | -1 | -1
CCCC#Cc1ccc([C@@H]2[C@@H](CO)N3C(=O)CN(C(=O)c4cccnc4)C[C@H]23)cc1 | . | 1 | 2 | . | . | .
CC(C)(C)CC(=O)Nc1ccc(Nc2ccccc2)cc1 | -12 | . | . | 99* | 3 | -6
N#Cc1ccc(COC(=O)c2cc(=O)c3ccccc3o2)cc1 | 10 | -2 | 2 | 2 | . | -1
CN(Cc1ccc(Cl)cc1Cl)C(=O)c1cccc(S(=O)(=O)N2CCN(c3ccccc3)CC2)c1 | 90* | -1 | 7 | -2 | 0 | -14
CC(C)(C)C(=O)Nc1ccc(NC(=O)c2ccco2)nc1 | 63* | 1 | 9 | 5 | -3 | .
Cn1c(CNc2ccc(O)cc2)nc2ccccc21 | -4 | -1 | 5 | 99* | 4 | 3
CC(=O)c1ccc2c(c1)N(CCCN1CCC(CCO)CC1)c1ccccc1S2 | 8 | 1 | 4 | 96* | 1 | .
O=C1NC(Cc2ccc(O)cc2)c2nc3ccc(Br)cc3c(=O)n2-c2ncccc21 (configuration not stated) | 3 | 2 | 40* | . | . | .
O=[N+]([O-])c1cc(S(=O)(=O)C(F)(F)F)ccc1Sc1nc2ccccc2[nH]1 | . | . | . | 91* | . | -1
